# From PubChem BioAssay
# “And” between values parts separate entries of the source, which are not always exact repeats. Equal values may be shown once. The source made the active and inactive calls.
# Tests used:
# Albumin (Bos taurus) = Albumin (Bos taurus) (UniProt P02769); assay: compounds binding labelled BSA control protein – biochemical, small-molecule microarray, Alexa647 label, 635/667 nm fluorescence, artefact control for SMM control protein annotation, profiling panel (AID 1118); conditions: BSA-A647 binding, fluorescence 635 nm, higher = more signal;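 further: score merges 667 nm emission intensity and signal-to-noise per printed compound spot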
# Sequence of Albumin (Bos taurus) (P02769 whole entry, looked up): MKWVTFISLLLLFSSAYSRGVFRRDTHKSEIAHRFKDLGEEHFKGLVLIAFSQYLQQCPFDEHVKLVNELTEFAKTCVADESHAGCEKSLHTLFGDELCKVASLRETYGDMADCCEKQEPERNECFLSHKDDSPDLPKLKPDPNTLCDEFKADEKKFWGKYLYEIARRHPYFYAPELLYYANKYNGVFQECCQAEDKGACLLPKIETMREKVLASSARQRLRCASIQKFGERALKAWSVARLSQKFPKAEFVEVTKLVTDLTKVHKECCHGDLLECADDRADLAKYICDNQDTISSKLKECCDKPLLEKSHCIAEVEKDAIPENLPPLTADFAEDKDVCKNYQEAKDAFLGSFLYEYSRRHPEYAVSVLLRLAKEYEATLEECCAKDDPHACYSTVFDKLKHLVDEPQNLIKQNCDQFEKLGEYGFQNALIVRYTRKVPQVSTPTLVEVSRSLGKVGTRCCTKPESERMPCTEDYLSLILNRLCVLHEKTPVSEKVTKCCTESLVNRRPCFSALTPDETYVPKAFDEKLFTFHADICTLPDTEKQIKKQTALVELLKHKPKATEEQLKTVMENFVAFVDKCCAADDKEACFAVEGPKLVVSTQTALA
# [1] = probe aXIP binding to arrayed compounds – biochemical, NeuroSMM set, 635/667 nm fluorescence, primary screen (AID 1119); conditions: small-molecule microarray, higher = more signal, called active from +8 up or from −8 down;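 further: probe is the protein aXip251-270 applied at 1 µg/mL to compound-printed slides; binding of probe to printed compounds measured as 667 nm fluorescence plus signal to noise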
# [2] = probe aNOTCH3 binding on compound microarray – biochemical, small-molecule microarray, 635/667 nm fluorescence, primary screen (AID 1120); conditions: higher = more signal;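 further: probe is a biotin-tagged antibody raised against NOTCH3 rather than NOTCH3 protein; score merges spot fluorescence near 667 nm with spot signal to noise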
# [3] = probe aNOTCH2 binding on compound microarray – biochemical, small-molecule microarray, 635/667 nm fluorescence, primary screen (AID 1121); conditions: higher = more signal;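 further: score merges feature fluorescence read at 667 nm with its signal to noise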
# [4] = molecular target: Carbonic anhydrase 2 (Homo sapiens) (UniProt P00918); assay: compounds binding carbonic anhydrase 2 – biochemical, small-molecule microarray, Alexa647-labelled CAII, profiling panel (AID 1122); conditions: CAII-A647 binding fluorescence, higher = more signal
# [5] = COS7 lysate on small-molecule microarray, probe aHis, 635 nm (AID 1123); conditions: COS7 cell lysate, fluorescence, higher = more signal;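 further: z-score combines 667nm fluorescence intensity with signal-to-noise per printed compound spot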
# [6] = probe aLAP1 signal on lysate-treated microarray – cell lysate, small-molecule microarray, COS7 lysate, primary screen (AID 1124); conditions: probe aLAP1, fluorescence, higher = more signal;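 further: lysate comes from COS7 cells expressing LAP1 and is applied at 0.3 µg/mL; score merges spot fluorescence near 667 nm with signal-to-noise over triplicate slides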
# Sam68 (KHDRBS1) = assay: compounds binding KHDRBS1 protein – biochemical, small-molecule microarray, 635 nm fluorescence, primary screen (AID 1125); conditions: higher = more signal;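 further: score merges 667 nm channel intensity with signal to noise over triplicate slides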
# [7] = system: Chordin-like protein 2 (CHRDL2); assay: compounds binding chordin-like 2 – biochemical, small-molecule microarray, 635 nm fluorescence, primary screen (AID 1126); conditions: fluorescence 635 nm, higher = more signal;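 further: printed compound slides probed with Chrdl2 protein at 4 µg/mL for 1 h at 4 C; score merges 667 nm emission intensity with signal to noise over three replicate slides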
# [8] = molecular target: Concanavalin-A (Canavalia ensiformis) (UniProt P02866); assay: compounds binding concanavalin A lectin – biochemical, small-molecule microarray, Alexa647 label, 635 nm, artefact control for SMM control protein annotation, primary screen (AID 1127); conditions: ConA-A647 binding fluorescence, higher = more signal;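 further: z combines 667 nm emission intensity with signal-to-noise across three replicate slides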
# Sequence of Concanavalin-A (Canavalia ensiformis) (P02866 whole entry, looked up): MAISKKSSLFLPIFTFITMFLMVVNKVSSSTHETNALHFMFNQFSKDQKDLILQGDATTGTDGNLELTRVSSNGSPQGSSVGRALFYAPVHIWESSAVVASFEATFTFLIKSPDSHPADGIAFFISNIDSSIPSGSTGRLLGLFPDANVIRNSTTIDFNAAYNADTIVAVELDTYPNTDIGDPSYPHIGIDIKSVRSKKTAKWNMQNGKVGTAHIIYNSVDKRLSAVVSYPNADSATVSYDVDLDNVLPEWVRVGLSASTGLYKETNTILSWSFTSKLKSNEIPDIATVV
# [9] = compounds binding Alexa647 anti-His antibody – biochemical, small-molecule microarray, 635 nm fluorescence, artefact control for SMM control protein annotation, primary screen (AID 1128); conditions: higher = more signal;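 further: score merges feature fluorescence with signal-to-noise for each printed compound spot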
# [10] = system: Human papillomavirus type 1a E7 protein (residues 1-88); assay: HPV1a E7 small-molecule binders, primary screen, biochemical, small-molecule microarray, residues 1-88, 635 nm (AID 1129); conditions: small-molecule microarray binding, fluorescence 635 nm; higher = more signal
# [11] = molecular target: Focal adhesion kinase 1 (Homo sapiens) (UniProt Q05397); assay: PTK2 protein binding on printed compound slides – biochemical, small-molecule microarray, 635/667 nm fluorescence, BSA, DTT, primary screen (AID 1130); conditions: 635 nm fluorescence, higher = more signal;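 further: composite of spot emission at 667 nm and signal to noise over triplicate slides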
# Sequence of Focal adhesion kinase 1 (Homo sapiens) (Q05397 whole entry, looked up): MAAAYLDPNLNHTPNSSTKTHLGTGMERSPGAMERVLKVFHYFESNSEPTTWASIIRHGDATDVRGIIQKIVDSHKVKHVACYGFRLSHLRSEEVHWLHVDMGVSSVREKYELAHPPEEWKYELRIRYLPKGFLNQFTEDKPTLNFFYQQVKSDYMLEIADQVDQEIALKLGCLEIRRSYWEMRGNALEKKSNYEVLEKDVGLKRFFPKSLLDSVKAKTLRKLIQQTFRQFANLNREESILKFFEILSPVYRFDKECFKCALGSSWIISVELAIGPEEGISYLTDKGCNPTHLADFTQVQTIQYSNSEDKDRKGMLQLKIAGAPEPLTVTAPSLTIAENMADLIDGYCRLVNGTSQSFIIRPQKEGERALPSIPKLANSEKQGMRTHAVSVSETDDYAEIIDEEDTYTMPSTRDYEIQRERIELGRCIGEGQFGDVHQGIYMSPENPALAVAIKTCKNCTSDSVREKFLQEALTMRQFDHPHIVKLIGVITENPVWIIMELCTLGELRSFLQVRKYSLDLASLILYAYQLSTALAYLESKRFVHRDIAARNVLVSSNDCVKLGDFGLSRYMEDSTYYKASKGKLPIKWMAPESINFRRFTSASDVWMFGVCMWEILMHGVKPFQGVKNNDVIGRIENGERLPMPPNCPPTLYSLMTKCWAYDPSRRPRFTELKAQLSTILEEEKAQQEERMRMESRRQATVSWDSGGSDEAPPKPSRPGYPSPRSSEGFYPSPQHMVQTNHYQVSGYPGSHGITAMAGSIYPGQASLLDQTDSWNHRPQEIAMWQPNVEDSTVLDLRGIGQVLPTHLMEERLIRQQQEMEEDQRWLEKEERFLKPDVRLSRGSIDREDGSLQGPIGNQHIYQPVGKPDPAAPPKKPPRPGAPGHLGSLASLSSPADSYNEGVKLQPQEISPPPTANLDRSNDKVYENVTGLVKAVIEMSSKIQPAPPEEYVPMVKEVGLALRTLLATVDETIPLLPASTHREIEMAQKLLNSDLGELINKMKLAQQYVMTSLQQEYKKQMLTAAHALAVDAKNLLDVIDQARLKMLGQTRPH
# [12] = system: Fibrinogen (Alexa647-labelled); assay: Alexa647-fibrinogen binding to printed small molecules – biochemical, small-molecule microarray, 635/667 nm fluorescence, artefact control for SMM control-protein annotation, profiling panel (AID 1131); conditions: fibrinogen-A647 binding fluorescence, higher = more signal;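 further: z-score merges 667 nm fluorescence with per-spot signal-to-noise over triplicate slides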
# [13] = molecular target: Follistatin (Homo sapiens) (UniProt P19883); assay: FST protein binding to printed compounds – biochemical, small-molecule microarray, 635/667 nm fluorescence, primary screen (AID 1132); conditions: 635 nm fluorescence, higher = more signal
# Sequence of Follistatin (Homo sapiens) (P19883 whole entry, looked up): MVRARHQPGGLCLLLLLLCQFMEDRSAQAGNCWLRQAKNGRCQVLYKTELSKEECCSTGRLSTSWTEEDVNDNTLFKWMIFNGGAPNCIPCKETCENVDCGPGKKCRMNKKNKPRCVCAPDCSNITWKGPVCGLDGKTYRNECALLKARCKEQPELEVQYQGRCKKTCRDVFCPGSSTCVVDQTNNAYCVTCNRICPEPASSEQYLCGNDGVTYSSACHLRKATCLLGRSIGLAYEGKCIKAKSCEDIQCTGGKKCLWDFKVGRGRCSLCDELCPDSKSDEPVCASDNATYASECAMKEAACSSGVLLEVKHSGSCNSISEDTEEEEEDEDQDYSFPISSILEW
# [14] = molecular target: Fibroblast growth factor 2 (Homo sapiens) (UniProt P09038); assay: basic fibroblast growth factor binding to printed compounds – biochemical, small-molecule microarray, 635/667 nm fluorescence, primary screen (AID 1133); conditions: FGF2, fluorescence 635/667, higher = more signal
# Sequence of Fibroblast growth factor 2 (Homo sapiens) (P09038 whole entry, looked up): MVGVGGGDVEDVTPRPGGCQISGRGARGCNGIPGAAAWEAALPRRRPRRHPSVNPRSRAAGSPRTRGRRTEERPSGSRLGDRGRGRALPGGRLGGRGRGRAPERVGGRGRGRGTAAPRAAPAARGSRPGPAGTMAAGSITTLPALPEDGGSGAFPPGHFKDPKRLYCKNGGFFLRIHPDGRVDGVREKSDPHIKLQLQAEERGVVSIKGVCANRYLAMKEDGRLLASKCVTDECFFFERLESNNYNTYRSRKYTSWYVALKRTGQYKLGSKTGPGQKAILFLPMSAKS
# [15] = JC-1 mitochondrial potential readout, lung cancer cells – cell-based, A549, JC-1 fluorescence, basal, 24 h, 100 nL, profiling panel (AID 1138); conditions: higher = more signal;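 further: A549 lung adenocarcinoma cells under basal conditions with no added stimulus; test concentration not given here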
# Lefty1 = Lefty1 protein binding to printed compounds – biochemical, small-molecule microarray, 635/667 nm fluorescence, primary screen (AID 1139); conditions: fluorescence 635/667, higher = more signal
# [16] = system: wheat germ agglutinin (Triticum aestivum), Alexa647-labelled; assay: Alexa647-WGA lectin binding to printed small molecules – biochemical, small-molecule microarray, 635/667 nm fluorescence, artefact control for SMM control-protein annotation, profiling panel (AID 1140); conditions: WGA-A647 binding, 635 nm fluorescence, higher = more signal;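 further: score merges 667 nm feature emission with signal to noise over triplicate slides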
# [17] = molecular target: Luciferin 4-monooxygenase (Photinus pyralis) (UniProt P08659); assay: inhibition of purified Photinus pyralis luciferase – biochemical, luminescence, purified enzyme, 2006 set, primary screen (AID 1141); conditions: purified firefly luciferase, SteadyGlo luminescence, 30 min; higher = more signal, called active from +8 up or from −8 down;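 further: cell-free assay with purified firefly luciferase at 100 ng per well in PBS; test concentration not given here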
# Sequence of Luciferin 4-monooxygenase (Photinus pyralis) (P08659 whole entry, looked up): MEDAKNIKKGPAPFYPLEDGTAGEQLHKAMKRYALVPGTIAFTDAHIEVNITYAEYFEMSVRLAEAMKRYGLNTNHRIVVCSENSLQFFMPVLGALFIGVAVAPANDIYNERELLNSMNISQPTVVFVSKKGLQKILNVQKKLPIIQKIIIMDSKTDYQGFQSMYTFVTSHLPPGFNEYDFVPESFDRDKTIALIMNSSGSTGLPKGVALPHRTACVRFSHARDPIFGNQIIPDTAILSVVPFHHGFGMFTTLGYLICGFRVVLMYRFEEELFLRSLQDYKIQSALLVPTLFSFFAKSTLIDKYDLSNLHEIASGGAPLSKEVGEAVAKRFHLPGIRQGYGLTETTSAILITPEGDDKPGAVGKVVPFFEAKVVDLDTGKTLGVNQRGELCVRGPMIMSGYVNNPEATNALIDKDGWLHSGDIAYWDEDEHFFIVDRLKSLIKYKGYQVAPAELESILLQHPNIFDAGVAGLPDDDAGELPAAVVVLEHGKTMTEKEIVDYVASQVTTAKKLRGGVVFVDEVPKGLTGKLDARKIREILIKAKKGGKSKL
SMILES,composite z-score (Albumin (Bos taurus)),composite Z-score [1],composite z-score [2],composite z-score [3],composite z-score [4],composite z-score [5],composite z-score [6],composite z-score (Sam68 (KHDRBS1)),composite z-score [7],composite z-score [8],composite z-score [9],composite z-score [10],composite z-score [11],composite z-score [12],composite z-score [13],composite z-score [14],z-score [15],composite z-score (Lefty1),composite z-score [16],z-score [17]
C=CCN(CCCCC)C(=O)C1N(CCOCCO)C(=O)C2C(C(=O)O)C3C=CC21O3 (stereo not given),0.92 and -1.47,2.54 (inactive) and -0.487 (inactive),-0.496 and -0.461,-0.195 and -0.189,0.853 and 0.794,-0.568 and 0.294,-0.615 and 1.6,-3.26 and -1,-2.12 and -3.36,-1.88 and -1.67,-0.749 and -1.54,-1.08 and -0.838,-0.527 and -1.09,-1.97 and -0.97,-0.98 and -2.75,-2.29 and -2.04,0.586 and -0.536,-1.41 and -1.91,-1.19 and -2.06,0.171 (inactive) and 0.472 (inactive)
CCOC(=O)NN=C1C[C@@H](O)[C@@H](O)[C@@H]2[C@@H]3C(=O)N(Cc4ccc5c(c4)OCO5)C(=O)[C@@H]3CC[C@@H]12,0.397,0.221 (inactive),-0.141,-0.0349,-0.158,0.257,-0.377,0.789,0.171,0.837,0.0648,0.449,-0.0156,0.669,0.0164,0.197,1.06,0.225,0.626,0.556 (inactive)
CO[C@@H]1COC(=O)CC=C[C@H](C)[C@@H](NS(=O)(=O)c2ccc(C)cc2)COC(=O)CC=C[C@@H]1C,0.451 and -0.303,-0.288 (inactive) and 0.209 (inactive),0.127 and 0.0876,-0.0995 and -0.175,0.0088 and -0.407,0.199 and -1.12,0.0136 and -0.0513,0.762 and 0.68,0.685 and 1.25,-0.0145 and -0.207,0.395 and -0.145,0.214 and -0.651,-0.0379 and -0.578,0.0363 and -2.26,0.407 and 1.42,1.16 and 1.17,1.66 and -1.16,1.32 and 0.9,0.216 and -0.0758,-0.439 (inactive) and 1.32 (inactive)
CO[C@H]1COC(=O)CC=C[C@@H](C)COC(=O)[C@@H](OCc2ccccc2)C=C[C@@H]1C,-0.853,0.528 (inactive),-0.307,-0.179,-0.297,-0.173,0.106,-0.239,1.23,-1.64,0.563,-1.07,-0.279,-1.44,1.47,1.74,1.8,1.65,-1.13,-0.917 (inactive)
C=C[C@@H](OC)[C@H](O)c1ccc(OC)c(O)c1,0.346 and 0.226,0.767 (inactive) and -1.19 (inactive),-0.0044 and -0.521,-0.0212 and -0.163,-0.189 and 0.232,-0.0302 and 0.043,-0.37 and -0.649,0.043 and -0.955,1.11 and -0.52,-0.847 and -1.4,0.0608 and -0.368,-0.285 and -1.14,-0.294 and -1.03,-0.267 and -0.492,1.03 and 0.477,0.731 and 0.0203,-0.366 and 0.877,0.85 and -0.493,-0.368 and 0.0786,0.318 (inactive) and -0.905 (inactive)
CC(C)OC(=O)C=C1C[C@@H](c2cccc(C(F)(F)F)c2)O[C@@H](c2cccc(C(F)(F)F)c2)O1,0.516 and 0.8,-0.313 (inactive) and -0.0102 (inactive),-0.166 and -0.257,-0.0597 and -0.118,0.407 and 0.738,2.3 and 0.841,1.56 and 0.103,-0.167 and 1.11,-0.24 and -0.619,0.711 and 1.06,0.143 and 0.877,1.17 and 0.699,0.805 and 0.224,0.795 and 0.302,-0.618 and -1.57,-0.496 and -0.841,1.52 and 2.59,-0.392 and -0.925,0.627 and 0.443,-0.864 (inactive) and 0.747 (inactive)
CC(=O)OC[C@H]1O[C@H](C#CC(C)(C)C)C=C[C@@H]1OC(C)=O,0.895,-0.0921 (inactive),0.116,-0.0649,0.813,1.6,0.164,1.22,0.411,1.09,0.726,0.996,0.589,0.979,0.418,0.791,0.707,1.22,0.445,-1.22 (inactive)
C=CCN(CCCCC)C(=O)C1N(CCCCCCO)C(=O)C2C(C(=O)O)C3C=CC21O3 (stereo not given),-1.03 and 0.785,0.207 (inactive) and 0.382 (inactive),-0.374 and -0.327,0.316 and -0.193,0.85 and 0.83,0.66 and 0.309,0.752 and -0.289,-0.408 and -1.45,-3.13 and -1.54,-0.556 and -1.47,-2.31 and 0.41,-0.813 and -0.519,-0.687 and -0.922,-1.63 and -1.36,-2.64 and -1.13,-2.25 and -2.14,-0.194 and 0.588,-1.55 and -1.07,-1.8 and -0.883,0.0975 (inactive) and -0.324 (inactive)
COC(=O)C1=C(C)N(Cc2ccccc2)[C@]23O[C@](C(=O)OC)(C(=O)N2[C@@H]1c1ccccc1)[C@H]1CCCC(=O)[C@H]13,-0.0265 and -0.0851,-0.138 (inactive) and -0.0964 (inactive),0.19 and -0.136,-0.0116 and -0.0649,0.311 and -0.0597,0.685 and -0.0027,0.26 and -0.0668,0.174 and 0.227,0.228 and 0.551,1 and 0.279,0.677 and 1.34,0.312 and 0.104,-0.035 and 0.215,0.753 and 0.377,0.372 and 0.544,0.349 and 0.456,0.455 and -0.75,0.784 and 0.694,0.528 and -0.124,-0.5 (inactive) and 0.264 (inactive)
CC(CO)N1C(=O)[C@@H]2C3C(=O)OCCC=C[C@H]3OC23C=CCN(Cc2ccccc2)C(=O)[C@@H]13 (stereo not given in full),-0.561 and -0.652,0.0931 (inactive) and -0.171 (inactive),-0.207 and -0.136,-0.174 and -0.133,0.84 and 0.944,-0.205 and 0.481,0.716 and 0.0818,-0.0818 and -0.239,-0.927 and -0.898,-1.3 and -1.38,-0.814 and -1.05,-0.716 and -0.415,0.275 and -0.855,-1.73 and -0.886,-0.972 and -1.08,-0.995 and -0.746,0.739 and 0.735,-1.17 and -0.88,-1.16 and -0.612,-0.965 (inactive) and -0.875 (inactive)
